Results from ChEMBL document CHEMBL3988442, “University of Dundee, Small-Polar-MMV Screening Library” (2021).
Hit rate of the full screen: of about 69,000 compounds, about 1,000 (1.4%) showed an effect of 50% or more. The full list was thinned out, with strong results kept by preference.

System: Leishmania donovani
Experiment: Leishmania intramacrophage assay
Type: functional, organism-based
Design: scale not given: in the data most compounds retested in dose-response had high values

## Cc1cccnc1NCCNC(=O)c1cnc(-c2ccccn2)nc1O
30.3 µM, […]
  Percent Effect: 81.9%

## Cc1nc(-c2ncc(C(=O)NCCNc3ncccc3C)c(O)n2)cs1
30.3 µM, […]
  Percent Effect: 28.4%

## Cc1cccnc1NCCNC(=O)c1cnc(-c2cccs2)nc1O
30.3 µM, […]
  Percent Effect: 22.97%

## O=C(c1occc1CN1C(=O)Cc2ccccc21)N1CCCCCC1
30.3 µM, […]
  Percent Effect: 31.83%

## Cc1cc(NC(=O)c2ccccc2Br)n(C)n1
30.3 µM, […]
  Percent Effect: -1.29%

## CC(C1CCN(Cc2ccc(N(C)C)nc2)CC1)N1CCOCC1 (stereo unspecified)
30.3 µM, […]
  Percent Effect: 35.27%

## CC(C1CCN(Cc2ccccc2OC(F)F)CC1)N1CCOCC1 (stereo unspecified)
30.3 µM, […]
  Percent Effect: 38.92%

## CC(C1CCN(Cc2cccc(OC(F)F)c2)CC1)N1CCOCC1 (stereo unspecified)
30.3 µM, […]
  Percent Effect: 37.87%

## CC(C)Oc1cccc(CN2CCC(C(C)N3CCOCC3)CC2)c1 (stereo unspecified)
30.3 µM, […]
  Percent Effect: 60.52%

## CC(C1CCN(Cc2ccc(OC(F)F)cc2)CC1)N1CCOCC1 (stereo unspecified)
30.3 µM, […]
  Percent Effect: 57.26%

## CC(C)Oc1cccc(CN2CCC(c3n[nH]c4ncccc34)CC2)c1
30.3 µM, […]
  Percent Effect: -3.157%

## CN1CCN(C(=O)c2n[nH]c3c2CN(C2CCOC2)CC3)CC1 (stereo unspecified)
30.3 µM, […]
  Percent Effect: 7.447%

## CCc1c(C)sc2c1c(N)nc(=O)n2CCN1CCCCC1
30.3 µM, […]
  Percent Effect: 45.7%

## OC(CN1CCC(c2ccn[nH]2)CC1)c1ccccc1F (stereo unspecified)
30 µM
  Percent Effect: 30.71%

## COC[C@@]12CCC[C@@H]1CN(C(=O)COC1CCCC1)C2
30.3 µM, […]
  Percent Effect: 36.81%

## COc1ccccc1CN1CC[C@]2(C[C@@H](OCC(=O)N(C)C)CO2)C1.O=C(O)C(F)(F)F
30.3 µM, […]
  Percent Effect: 48.44%

## CCOC1COC2(CCN(Cc3cccc(F)c3)CC2)C1.O=C(O)C(F)(F)F (stereo unspecified)
30 µM, 30.03 µM
  Percent Effect: 37.88%

## CN(C)C(=O)COC1COC2(CCN(c3cccc(F)c3)CC2)C1.O=C(O)C(F)(F)F (stereo unspecified)
30.3 µM, […]
  Percent Effect: 52.62%

## CN(C)C(=O)CO[C@H]1CO[C@@]2(CCN(Cc3ccoc3)C2)C1
30.3 µM, […]
  Percent Effect: 51.04%

## Cc1ccc(N2CCC3(CC2)CC(OCC(=O)N(C)C)CO3)nn1 (stereo unspecified)
30 µM, 30.03 µM
  Percent Effect: 10.68%

## CN(C)C(=O)CO[C@H]1CO[C@@]2(CCN(Cc3ccsc3)C2)C1.O=C(O)C(F)(F)F
30.3 µM, […]
  Percent Effect: 39.07%

## CN(C)C(=O)COC1COC2(CCN(c3ncccn3)CC2)C1 (stereo unspecified)
30.3 µM, […]
  Percent Effect: 64.89%

## COc1ccc(OCC(=O)NS(=O)(=O)c2ccc(Br)s2)cc1
30 µM
  Percent Effect: -22.07%

## Cc1occc1C(=O)N1CCCn2cnc(CN3CCCC3=O)c2C1
30.3 µM, […]
  Percent Effect: 1.546%

## CCOc1ccc(NC(C)=O)cc1S(=O)(=O)Nc1ccon1
30.3 µM, […]
  Percent Effect: 32.01%

## CC(C)C(=O)Nc1ncn(Cc2cccc(Br)c2)n1
30.3 µM, […]
  Percent Effect: 26.25%

## O=C(c1ccoc1)N1CC[C@@H]2O[C@@H](COCC3CCOCC3)CC[C@@H]21
30.3 µM, […]
  Percent Effect: 5.212%

## Cn1nc(C2CC2)cc1C(=O)N1CCC(c2nnsc2S(C)(=O)=O)CC1
30.3 µM, […]
  Percent Effect: 16.49%

## Cn1ncc(Cl)c1C(=O)N1CCC(c2nnsc2S(C)(=O)=O)CC1
30.3 µM, […]
  Percent Effect: 50.11%

## Cn1nccc1C(=O)N1CCC(c2nnsc2S(C)(=O)=O)CC1
30.3 µM, […]
  Percent Effect: 17.02%

## N#Cc1ccc(C(=O)N2CC[C@H]3[C@H]2CCN3CC2CCOCC2)cc1.O=C(O)C(F)(F)F
30.3 µM, […]
  Percent Effect: 9.058%

## Cc1nc(CNc2ccccc2CCC(F)(F)F)cs1
30.3 µM, […]
  Percent Effect: 6.456%

## O=C(Nc1nccs1)c1csc(NC2CCCC2)n1
30.3 µM, […]
  Percent Effect: 48.24%

## O=C(Nc1ccccn1)c1csc(NC2CCCC2)n1
30.3 µM, […]
  Percent Effect: -23.02%

## Cc1cnc(NC(=O)c2csc(NC3CCCC3)n2)s1
30.3 µM, […]
  Percent Effect: 92.33%

## Cc1cnc(NC(=O)c2csc(NCC(C)C)n2)s1
30.3 µM, […]
  Percent Effect: 62.13%

## Cc1cccc(NC(=O)c2csc(NCC(C)C)n2)n1
30.3 µM, […]
  Percent Effect: -8.581%

## CC(=O)NCC1CCC2(CCN(c3nccc(C4CCCC4)n3)CC2)O1 (stereo unspecified)
30.3 µM, […]
  Percent Effect: 3.551%

## Cn1cc(N2CC3(COCCN(Cc4ccccn4)C3)OCC2=O)cn1.O=C(O)C(F)(F)F (stereo unspecified)
30.3 µM, […]
  Percent Effect: 33.72%

## COc1cccc(C(=O)NCC2CCN(C(=O)c3ccoc3)CC2)c1
30.3 µM, […]
  Percent Effect: 42%

## CCn1cc(CN2C[C@H]3CC[C@@H]2CN(C(=O)c2ccncc2)C3)cn1
30.3 µM, […]
  Percent Effect: -21.9%

## CCC(C)c1csc(NC(=O)Cc2csc(-c3nnc[nH]3)n2)n1 (stereo unspecified)
30.3 µM, […]
  Percent Effect: 56.95%

## CC(C)c1nnc(NC(=O)Cc2csc(-c3nnc[nH]3)n2)s1
30.3 µM, […]
  Percent Effect: 6.395%

## CCC(C)c1csc(NC(=O)c2sc(-c3nnc[nH]3)nc2C)n1 (stereo unspecified)
30.3 µM, […]
  Percent Effect: 32.74%

## Cc1ccc2[nH]c(-c3cn(C4CCNCC4)nn3)nc2c1C
30.3 µM, […]
  Percent Effect: 79.71%

## Cc1cccc2[nH]c(-c3cn(C4CCNCC4)nn3)nc12
30.3 µM, […]
  Percent Effect: 8.553%

## Clc1ccccc1CCn1ccnc1-c1cn(C2CCNCC2)nn1
30.3 µM, […]
  Percent Effect: -11.26%

## COc1cccc(CCn2ccnc2-c2cn(C3CCNCC3)nn2)c1
30.3 µM, […]
  Percent Effect: -3.244%

## Cc1c(C)c(C)c2[nH]c(-c3cn(C4CCNCC4)nn3)nc2c1C
30.3 µM, […]
  Percent Effect: 88.31%

## Cc1ccc(-n2ccnc2-c2cn(C3CCNCC3)nn2)c(Cl)c1
30.3 µM, […]
  Percent Effect: 17.13%

## OCCc1ccccc1-n1ccnc1-c1cn(C2CCNCC2)nn1
30.3 µM, […]
  Percent Effect: -17.07%

## Cc1cc2nc(-c3cn(C4CCNCC4)nn3)[nH]c2cc1C
30.3 µM, […]
  Percent Effect: 79.71%

## CSc1ccccc1-n1ccnc1-c1cn(C2CCNCC2)nn1
30.3 µM, […]
  Percent Effect: -6.736%

## CCCc1noc(CN2CCOCC2C)n1 (stereo unspecified)
30.3 µM, […]
  Percent Effect: -25.75%

## COCc1noc(Cn2ncn3cccc3c2=O)n1
30.3 µM, […]
  Percent Effect: -34.29%

## Cc1nccc(N[C@H]2CN(C(=O)CN3CCOCC3)C[C@@H]2C(C)C)n1
30.3 µM, […]
  Percent Effect: 9.574%

## CC(C)n1cnc2c1C(C(=O)N1CCOCC1)N(CC1CC1)CC2.O=C(O)C(F)(F)F (stereo unspecified)
30.3 µM, […]
  Percent Effect: 17.66%

## O=C(NCc1ccccn1)Nc1ccc2[nH]nnc2c1
30.3 µM, […]
  Percent Effect: 23.78%

## Cn1ccc(CN2CCCC23CCN(Cc2ccccc2F)CC3)n1.O=C(O)C(F)(F)F.O=C(O)C(F)(F)F
30.3 µM, […]
  Percent Effect: 36.62%

## O=C(O)[C@@H]1CN(Cc2ccc3nsnc3c2)C[C@H]1c1cccnc1
30.3 µM, […]
  Percent Effect: 23.58%

## Cc1ccccc1-c1noc(CN2CCn3c(nnc3C3CC3)C2)n1
30 µM, 30.03 µM
  Percent Effect: 9.47%

## COc1cccc(CN2CC(O)CN(C(=O)C3CCC3)CC2=O)c1OC (stereo unspecified)
30.3 µM, […]
  Percent Effect: 10.32%

## COc1c(C2CCCN2C(=O)c2ccoc2C)c(C)nn1C (stereo unspecified)
30.3 µM, […]
  Percent Effect: 0.8433%

## Cc1nn(C)cc1C(=O)NCc1cc(N(C)C)nc2ccccc12
30.3 µM, […]
  Percent Effect: 27.45%

## Cc1nn(C)c(C)c1C(=O)NCc1cc(N(C)C)nc2ccccc12
30.3 µM, […]
  Percent Effect: 50.16%

## CCn1nc(C)cc1C(=O)NCc1cc(N(C)C)nc2ccccc12
30.3 µM, […]
  Percent Effect: 34.59%
